An excerpt weighted towards active compounds, which were near 7.4% of everything screened.
Hedgehog inh = blocks Sonic Hedgehog signaling; inhibition, % (no concentration beside the values); actives 2.1% (n = 22,000); AID 2313; Shh-LIGHT2 Gli-luciferase reporter, 30 h;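 active = mean inhibition across valid replicates above about 65%, limit read from the data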;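 also: pathway switched on by Shh-conditioned medium diluted 1 in 25 in low serum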
PD-1 reversal = activators reversing PD-1 mediated T-cell inhibition; primary human CD4 T cells, PD-L1 beads, CellTiter-Glo 96 h; activation, % (test concentration not listed); 29,000 tested, under 10 active; AID 2316; call rule not given here
NOMO-1 viab = STK33 inhibitor candidate reducing NOMO-1 cell viability; NOMO-1 AML viability, CellTiter-Glo luminescence, 72 h; AID 2330; actives 7.5% (n = 37,000); inhibition, % (concentration not given with the values); in the data active = inhibition above about 80%
YB-1 expression = YB-1 expression inhibition; actives 0.37% (n = 30,000); delta delta Cp (YB-1 minus CDIP) (no concentration beside the values); U2OS, qRT-PCR YB-1 vs CDIP delta delta Cp, 16 h; stronger effect = higher value; zero = DMSO, each unit about twofold;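 active = delta delta Cp rounded down to an integer at or above 3, about 3 SD of DMSO wells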;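 also: higher means less YB-1 transcript or more CDIP transcript relative to DMSO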
MITF inhib = blocks MITF activity; TRPM1 promoter luciferase, luminescence, 24 h; inhibition, % (concentration not given with the values); actives 0.28% (n = 37,000); AID 2240; in the data active = inhibition above about 85%;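 also: human melanocyte line stably carrying TRPM1 promoter luciferase reporter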
Numbers stand for hits; 0 = inactive; - = not tested or not shown.

SMILES	Hedgehog inh	PD-1 reversal	NOMO-1 viab	YB-1 expression	MITF inhib
C=CCN1C(C(=O)c2ccccc2)=C(OC(=O)c2ccccc2)c2ccccc2S1(=O)=O	0	0	108	0	0
O=C(CSc1nc2ccc([N+](=O)[O-])cc2s1)Nc1ccc(Br)cc1Cl	-	0	0	-	0
C[C@H](CO)N1C[C@H](C)[C@@H](CN(C)Cc2ccc(C(=O)Nc3ccccc3N)cc2)Oc2c(NC(=O)Nc3ccc(F)cc3)cccc2C1=O	-	0	125.5	0	0
COc1ccc(S(=O)(=O)Nc2ccc3c(c2)CC(=O)N([C@@H](C)CO)C[C@H](C)[C@H](CN(C)Cc2ccc(-c4ccccc4)cc2)O3)cc1	0	0	90	0	0
O=C(NCC12CC3CC(CC(C3)C1)C2)c1ccccc1	-	0	0	0	0
C[C@H]1CN([C@@H](C)CO)C(=O)c2cccc(NC(=O)Nc3ccc4c(c3)OCO4)c2O[C@@H]1CN(C)Cc1ccc(C(=O)Nc2ccccc2N)cc1	-	0	127	0	0
O=C(O)c1ccc(NCCCO)c([N+](=O)[O-])c1	-	-	0	-	0
C[C@@H]1O[C@@H](O[C@H]2[C@H](O[C@H]3CC[C@@]4(C)C(CC[C@]5(C)C4C=C[C@]46OC[C@@]7(CCC(C)(C)C[C@H]74)[C@@H](O)C[C@]65C)[C@]3(C)CO)O[C@H](CO)[C@@H](O)[C@@H]2O[C@@H]2O[C@H](CO)[C@@H](O[C@@H]3O[C@@H](C)[C@H](O)[C@@H](O)[C@H]3O)[C@H](O)[C@H]2O)[C@H](O)[C@H](O)[C@H]1O (some centres not stated)	104	-	-	3.4	-
Cc1ccc2cc3c(nc2c1)N(c1ccccc1)CC3	-	0	0	0	0
C[C@@H]1CN([C@H](C)CO)C(=O)c2cccc(NC(=O)Nc3ccccc3)c2O[C@H]1CN(C)Cc1ccc(Cl)c(Cl)c1	0	0	106	0	0
C=C1C[C@@]23CCC4[C@](C)(C(=O)O)CCC[C@@]4(C)[C@]2(O)CCC1C3 (some centres not stated)	0	0	0	0	0
Cc1ccc2nc(CCCC(=O)O)[nH]c2c1	0	0	0	0	0
CCN(CC)S(=O)(=O)c1cccc(C(=O)O)c1	-	0	0	0	0
C[C@@H]1CN([C@H](C)CO)C(=O)Cc2cc(NS(=O)(=O)c3ccc(Cl)cc3)ccc2O[C@H]1CN(C)CC1CC1	0	0	0	0	0
CCN(C(=S)Nc1ccc(C)cc1)c1ccccc1	0	0	0	0	0
Cc1noc(C)c1NC(=O)Nc1ccc2c(c1)C(=O)N([C@H](C)CO)C[C@@H](C)[C@@H](CN(C)Cc1ccc(Oc3ccccc3)cc1)O2	67	0	0	0	0
CC1(C)O[C@@H]2[C@H](O1)[C@@H](CO)O[C@H]2n1cnc2c(N)ncnc21	-	0	0	0	0
O=C(NCc1nc2ccccc2[nH]1)c1c(F)c(F)c(F)c(F)c1F	-	0	0	-	0
Cc1ccc(Cl)cc1N(CC(=O)O)S(C)(=O)=O	-	0	0	-	0
C[C@H]1CN([C@@H](C)CO)C(=O)c2cccc(NC(=O)Nc3ccc(F)cc3)c2O[C@H]1CN(C)Cc1ccc(C(F)(F)F)cc1	0	0	0	0	0
O=C(COc1ccccc1[N+](=O)[O-])Nc1cc(-c2nc3ccccc3o2)ccc1Cl	-	0	0	-	0
C[C@@H]1CN([C@H](C)CO)C(=O)c2cc(NS(=O)(=O)c3ccc(Cl)cc3)ccc2O[C@H]1CN(C)Cc1ccc(C(F)(F)F)cc1	0	0	123	0	0
Cc1cc(C(=O)Nc2cccc3c2O[C@@H](CN(C)S(=O)(=O)c2ccc(Cl)cc2)[C@@H](C)CN([C@H](C)CO)C3=O)n(C)n1	78	0	0	0	0
C[C@@H]1CN([C@H](C)CO)C(=O)Cc2cc(NC(=O)Nc3ccc4c(c3)OCO4)ccc2O[C@@H]1CN(C)Cc1ccc(C(F)(F)F)cc1	0	0	81	0	0
C[C@H]1CN([C@@H](C)CO)C(=O)Cc2cc(NC(=O)Nc3ccc(C(F)(F)F)cc3)ccc2O[C@H]1CN(C)Cc1ccccc1	0	-	85	0	0
SMILES	Hedgehog inh	PD-1 reversal	NOMO-1 viab	YB-1 expression	MITF inhib
C[C@H](CO)N1C[C@H](C)[C@@H](CN(C)Cc2ccc(C(F)(F)F)cc2)Oc2ccc(NS(=O)(=O)c3ccc(Cl)cc3)cc2C1=O	0	0	0	0	0
CC(=O)c1cccc(NC(=O)C(C)N2C(=O)c3ccccc3C2=O)c1 (configuration not stated)	-	-	0	-	0
CC(Oc1cccc(NC(=O)c2cccc([N+](=O)[O-])c2)c1)C(=O)c1cccc(Cl)c1 (configuration not stated)	-	0	0	-	0
Cc1ccc(S(=O)(=O)Nc2ccc3c(c2)C(=O)N([C@@H](C)CO)C[C@@H](C)[C@@H](CN(C)C(=O)Nc2ccc(C(F)(F)F)cc2)O3)cc1	0	0	111	0	0
COC(=O)Nc1nc2ccc(SC(C)C)cc2[nH]1	0	-	118	0	0
C[C@@H]1CN([C@@H](C)CO)C(=O)c2cccc(NC(=O)Nc3ccccc3)c2O[C@H]1CN(C)CC1CCCCC1	0	-	93	0	0
COc1ccc(OCC(=O)Nc2cc(-c3nnc(OC)c4ccccc34)ccc2N2CCCCC2)cc1	-	0	89	-	0
O=C(CSC1N=C2C=CC=CC2O1)c1ccccc1 (configuration not stated)	0	0	0	0	0
C[C@H](CO)N1C[C@H](C)[C@H](CN(C)Cc2ccc3c(c2)OCO3)Oc2ccc(NC(=O)NC3CCCCC3)cc2C1=O	-	0	94	0	0
C=C(C)C(=O)O[C@H]1[C@H]2C(=C)C(=O)O[C@@H]2C[C@@H](C)[C@@H]2O[C@@H]2C(=O)[C@](C)(O)[C@@H]1OC(=O)C(=C)C	99.8	0	119.1	0	0
C[C@H]1CN([C@@H](C)CO)C(=O)c2cccc(NC(=O)Nc3ccc4c(c3)OCO4)c2O[C@@H]1CN(C)Cc1ccc2c(c1)OCO2	0	-	0	0	0
COC(=O)c1ccc([C@H]2C(C#N)=C(N)C(C#N)(C#N)C3=CCC(C(C)(C)C)C[C@@H]32)cc1 (some centres not stated)	84	0	116	0	0
C[C@H](CO)N1C[C@H](C)[C@H](CN(C)Cc2ccc(Oc3ccccc3)cc2)Oc2c(NS(=O)(=O)c3ccc(F)cc3)cccc2C1=O	0	0	84	0	0
CCc1cccc2c(C(C(=O)c3ccccc3)c3c[nH]c4c(CC)cccc34)c[nH]c12	0	0	111	0	0
O=C(CCc1ccc(O)cc1)CC(O)CCc1ccc(O)c(O)c1 (configuration not stated)	0	0	85	0	0
C[C@H]1CN([C@@H](C)CO)C(=O)c2cc(NC(=O)Cc3ccccc3)ccc2O[C@H]1CN(C)Cc1ccncc1	-	0	92.4	0	0
C[C@@H]1CN([C@@H](C)CO)C(=O)c2cccc(NC(=O)c3ccc(-c4nccs4)cc3)c2O[C@@H]1CN(C)Cc1ccc(Cl)c(Cl)c1	0	0	0	0	0
C[C@@H]1CN([C@@H](C)CO)C(=O)c2cccc(NC(=O)C3CCOCC3)c2O[C@H]1CN(C)S(=O)(=O)c1ccc(Cl)cc1	0	0	0	0	0
